TAG inh = triacylglycerol accumulation inhibition. H9c2 cells, Nile Red lipid (TAG) fluorescence; cells loaded with 200 µM oleic acid. inhibition, % at 12.5 µM. 230,000 tested, 0.66% active. AID 651582;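 active = pattern-corrected inhibition of lipid staining of at least 50% with the nuclear-stain viability signal not falling by more than 50%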;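 note: 0% = DMSO wells and 100% = triacsin C control wells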
Jurkat NFkB inh = lowers PMA/ionomycin-induced NF-kB signal in Jurkat cells | PMA/ionomycin-induced NF-kB luciferase reporter, luminescence | inhibition, % at 4 µM | 330,000 tested, 0.53% active | AID 435003; in the data active = inhibition above about 50%
Shn3 3UTR inh = inhibitors of Schnurri-3 3'UTR reporter in osteoblasts. Clone20 osteoblast Shn3 3'UTR firefly luciferase, 24 h. 360,000 tested, 0.52% active. inhibition, % at 12.5 µM. AID 588674;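 active = mean inhibition of at least 75% with every replicate also reaching 75%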;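 note: 0% = median of neutral control wells and 100% = pilot-screen positive control compound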
aSyn UTR inh = MLPCN primary screen, SNCA 5' untranslated region. inhibition, % (tested at 7.5 µM). alpha-synuclein 5'UTR reporter, inhibitor activity. 300,000 tested, 0.82% active; in the data active = inhibition above about 60%;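 note: H4 neuroglioblastoma cells stably carrying SNCA 5'UTR luciferase fusion; 0% = DMSO wells and 100% = positive control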
697 NFkB inh = lowers PMA/ionomycin-induced NF-kB signal in 697 B cells | 697 B-cell NF-kB luciferase reporter, 16 h | inhibition, % at 4 µM | 330,000 tested, 0.33% active | AID 435022; in the data active = inhibition above about 35%
Gli-Sufu antag = antagonists of Gli-Sufu signaling; Sufu-KO-LIGHT fibroblasts, Gli luciferase reporter luminescence; inhibition, % at 5 µM; 340,000 tested, 0.74% active; AID 588413;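 active = inhibition above about 55%, limit read from the data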;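 note: 0% = DMSO-treated cells and 100% = wells with medium but no cells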
* marks the source's active call; other numbers are inactive results; ? = inconclusive; / = not tested or not shown. The list is not random: actives were taken first. Their share in the collection is about 2.3%.

SMILES	TAG inh	Jurkat NFkB inh	Shn3 3UTR inh	aSyn UTR inh	697 NFkB inh	Gli-Sufu antag
COc1ccc(OC)c(NC(=O)NNC(=O)c2cc3occc3[nH]2)c1	/	3	1	19	13	26
COC(=O)c1c(NC(=O)c2nc3ccccc3s2)sc2c1CC(C)(C)NC2(C)C	23	0	72	104*	-13	16
O=C(c1ccccc1)c1ccc2nc(-c3ccc(NC(=O)c4ccccc4F)cc3)[nH]c2c1	58*	4	19	-101	-27	-35
COc1ccc(C(=O)NC2CCCCC2)cc1OC1CCN(C(C)C)CC1	40	10	-13	-2	4	18
COc1cc([N+](=O)[O-])c(C)cc1NC(=O)c1ccc(OC)c(OC)c1	-4	/	1	/	/	/
Cc1cc(C)cc(OCC(=O)N2CCc3ccccc3C2)c1	7	9	15	2	-15	-4
CCC(C)Nc1ccc(NC(C)CC)cc1 (stereo not drawn)	/	-2	89*	/	-3	46
COc1ccccc1-c1nc(-c2ccccn2)no1	2	-28	7	77*	-96	-27
COc1ccc(C2/C=C\CN(C(=O)c3ccc(C)cc3)[C@H](Cc3ccccc3)C(=O)N2Cc2ccc(F)cc2)cc1 (stereo partly drawn)	26	33	87*	27	18	-6
COc1ccc2c(CC(=O)OCC(=O)N(C)c3c(N)n(Cc4ccccc4)c(=O)[nH]c3=O)coc2c1	23	/	94*	/	/	-5
CC(C)c1cc(C(C)C)c(S(=O)(=O)N2c3ccccc3[C@]3(Br)C[C@H]4C(=O)N[C@@H](Cc5ccccc5)C(=O)N4[C@H]23)c(C(C)C)c1	/	/	/	65*	/	/
CCN(CC)c1ccc(C(=O)OCc2cc(=O)oc3cc(O)ccc23)cc1	-12	-20	23	117*	-27	6
O=C(Nc1ccccn1)c1cc(-c2cccnc2)nc2ccc(Br)cc12	/	20	13	62*	8	5
N#CC(C#N)=C(Nc1ccc(F)cc1)SCc1cccc(Br)c1	/	/	77	?	/	64*
C[C@H](CO)N1C[C@H](C)[C@@H](CN(C)Cc2ccncc2)Oc2c(cccc2N(C)C)C1=O	/	3	13	/	-3	7
Nc1[nH]n(-c2ccccc2)c(=O)c1N=Nc1ccc2c(c1)OCO2	10	-60	/	-205	-101	-19
CN(C)CCNCCCNc1c2ccccc2nc2cccc([N+](=O)[O-])c12	3	/	11	/	/	62*
COc1cccc(CN2C(=O)C3(C(C#N)=C(N)OC4=C3C(=O)CCC4)c3ccccc32)c1 (stereo not drawn)	/	16	16	63*	1	-6
O=C1CC(SCc2nc3ccccc3[nH]2)C(=O)N1c1ccc(Cl)cc1 (stereo not drawn)	9	-10	8	13	4	1
C[C@@]12C(=O)Nc3ccc(Cl)cc3C(=O)N1[C@H]1c3cc(Cl)ccc3OC[C@@H]1[C@@H]2c1ccccc1	39	0	-19	/	22	-8
COc1cccc(-c2cnc(C(O)c3ccc(-c4ccccc4)cc3)[nH]2)c1 (stereo not drawn)	-11	/	0	/	/	/
Cc1ccc(C(=O)NCCc2cccs2)cc1	/	-16	38	73*	-57	-19
O=C(NC1CCCCC1)C(c1ccco1)N(CCc1ccccc1)C(=O)C(F)(F)F (stereo not drawn)	41	9	10	-21	16	0
CC(C)CC(N)c1csc(NC(=O)c2cc(C(C)(C)C)nn2Cc2ccccc2)n1 (stereo not drawn)	126	/	97*	/	/	/
CC(=O)N(c1cccc(Cl)c1)c1nc(C)cc(C)c1C#N	4	-11	-23	27	5	4
SMILES	TAG inh	Jurkat NFkB inh	Shn3 3UTR inh	aSyn UTR inh	697 NFkB inh	Gli-Sufu antag
COc1ccc(C(=O)c2ccc(OC)c(OC)c2OC)cc1	2	/	10	/	/	-10
COc1cc(SC)ccc1C(=O)Nc1ccon1	2	-42	-55	-109	-54	-39
COc1cc(-c2coc3c(C(=O)NCc4ccncc4)cccc23)ccc1O	-5	/	46	/	/	/
COc1ccc(O)c(C(=O)C2c3ccccc3C(=O)N2c2ccc(C)cc2)c1 (stereo not drawn)	12	-10	-35	-116	-46	-4
O=C(Nc1ccc(-c2csc(Nc3ccc(Cl)cc3)n2)cc1)c1cccc(C(F)(F)F)c1	/	6	/	4	-7	2
CCn1c(SCC(=O)c2ccccc2)nnc1-c1cc2cc(Br)ccc2o1	-45	-2	7	9	-12	6
COc1cccc(/C=N/NC(=O)c2cc3c(OC)cccc3[nH]2)c1O	/	-7	?	86*	8	48
CC(C)(C)C(=O)NC(=S)NNC(=O)c1sc2ccccc2c1Cl	/	25	91*	89*	-92	43
CC1=C(C#N)C(C(F)(F)F)(C(F)(F)F)N=C(c2ccco2)N1	/	-16	89*	15	-1	10
CS(=O)(=O)c1sc(C#N)c2c1C(=O)CC(c1ccccc1)C2 (stereo not drawn)	93*	21	46	81*	1	-7
Oc1ccc(CN2CCc3ccccc3C2)c2cccnc12	/	37	84*	103*	-3	84*
CCOc1ccc(-c2nnc(SCC(=O)Nc3ccc4c(c3)c3ccccc3n4CC)n2N)cc1	/	-6	58	84*	-22	5
COc1ccc2nc(NC(=O)c3ccccc3C(=O)O)sc2c1	/	2	-26	5	8	29
O=C(COc1cc2oc(=O)c3c(c2cc1Cl)CCC3)Nc1cccnc1	/	-36	-30	-17	3	-9
C=C(CCC(=O)c1ccccc1)C(=O)c1ccccc1	12	/	69	-23	/	3
Cc1ccc2nc(-c3cc(-c4ccccc4)no3)cn2c1	0	-35	49	86*	-249	-26
COc1cnc(-c2ccccn2)nc1N(C)C	-24	16	89*	99*	5	37
Oc1ccccc1Nc1nc(NCc2ccco2)c2ccccc2n1	0	18	10	12	1	12
Cc1nnc(SCC(=O)Nc2ccc(OC(F)F)c(Cl)c2)n(N)c1=O	19	5	-9	/	6	1
Cc1nn(-c2cccc(C(F)(F)F)c2)c(Cl)c1/C=N/Nc1cccc(C(=O)O)c1	/	/	-16	-108	/	-188
N#CCCN(C(=O)COC(=O)CNS(=O)(=O)c1ccc2ccccc2c1)c1ccccc1	-4	7	-16	/	5	1
CC1CC(C)(C)Nc2ccc(N=O)cc21 (stereo not drawn)	75	/	93*	32	/	7
COc1ccc2sc(N(CCCN(C)C)C(=O)c3ccc(S(=O)(=O)N4CCc5ccccc5C4)cc3)nc2c1	44	-35	-18	3	-4	6
NC(=O)c1c(NC(=O)c2ccc([N+](=O)[O-])o2)sc2c1CCCC2	/	0	81	95*	9	39
CCOC(=O)N1CCN(C(=O)COc2cc(=O)n(C)c3ccccc23)CC1	/	7	-2	-3	28	6

Screening data deposited in PubChem BioAssay by several laboratories.
